# Test results published in PMC5540273 (PLoS ONE, 2017).
# Experiments:
# Conditions in all cases: concentration: 1 μM, replicates: in singlicate; n = 1
# SNARK = test system: T1, SNARK
# T1 construct: gene NUAK2
# SNRK = test system: SNRK
# SRC = test system: SRC
# SRMS = test system: SRMS
# SRPK1 = test system: SRPK1
# SRPK2 = test system: SRPK2
# SRPK3 = test system: SRPK3
# STK16 = test system: STK16
# STK33 = test system: STK33
# STK35 = test system: STK35
# STK36 = test system: STK36
# STK39 = test system: STK39
# SYK = test system: SYK
# SgK110 = test system: SgK110
# TAK1 = test system: T2, TAK1
# T2 construct: gene MAP3K7
# TAOK1 = test system: TAOK1
# TAOK2 = test system: TAOK2
# TAOK3 = test system: TAOK3
# TBK1 = test system: TBK1
# TEC = test system: TEC
# 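Note: KINOMEscan kinase panel screen.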
SMILES,%Inh (SNARK),%Inh (SNRK),%Inh (SRC),%Inh (SRMS),%Inh (SRPK1),%Inh (SRPK2),%Inh (SRPK3),%Inh (STK16),%Inh (STK33),%Inh (STK35),%Inh (STK36),%Inh (STK39),%Inh (SYK),%Inh (SgK110),%Inh (TAK1),%Inh (TAOK1),%Inh (TAOK2),%Inh (TAOK3),%Inh (TBK1),%Inh (TEC)
Fc1cc(Cl)ccc1Nc1ccnc2cc(-c3ccc(CN4CCOCC4)o3)ccc12 [GW560109],0%,7%,99.2%,15%,35%,0%,10%,0%,6%,92.1%,0%,10%,16%,3%,0%,0%,0%,0%,0%,76%
NCCC(NC(=O)c1cc(Br)c(-c2ccnc3[nH]ccc23)s1)c1ccccc1.O=C(O)C(F)(F)F.O=C(O)C(F)(F)F (stereo not drawn) [GSK1307810],90.2%,0%,0%,0%,81%,36%,83%,63%,90%,20%,0%,5%,18%,70%,51%,48%,10%,0%,5%,0%
COc1cc(Nc2nccc(N3CCC(NC(=O)Nc4ccc5c(c4)OCO5)C3)n2)cc(OC)c1OC (stereo not drawn) [GSK1379766],13%,0%,0%,0%,45%,0%,0%,72%,0%,0%,0%,9%,39%,0%,0%,0%,0%,0%,33%,6%
N#CC1(c2cccc(C(=O)Nc3cccc(Oc4ccc5nc(NC(=O)C6CC6)sc5n4)c3)c2)CC1,0%,0%,97.6%,15%,0%,0%,0%,0%,16%,0%,0%,0%,22%,17%,0%,0%,28%,0%,15%,0%
Cc1cc(-c2ccnc(Nc3cccc(C#N)c3)n2)cc(C)c1O [GSK1440913],27%,0%,7%,0%,78%,54%,92.2%,90.4%,32%,25%,38%,8%,83%,0%,54%,77%,22%,42%,35%,19%
Cc1ccc(O)cc1Nc1ccnc2ccc(C(C)(C)C)cc12 [GW856805],19%,34%,99.9%,19%,24%,8%,9%,43%,11%,0%,0%,43%,24%,0%,57%,35%,13%,28%,27%,31%
Cc1nn2c(=O)cc(N3CCO[C@H](C)C3)nc2n1Cc1cccc(Cl)c1Cl [GSK2373693],0%,0%,19%,0%,40%,0%,0%,59%,0%,1%,0%,5%,19%,0%,0%,0%,0%,3%,0%,2%
Nc1ncc(-c2cn[nH]c2)c2scc(-c3ccc4c(c3)CCN4C(=O)Cc3ccccc3)c12 [GSK2593067],10%,0%,69%,59%,44%,0%,0%,0%,2%,0%,0%,0%,25%,0%,0%,0%,0%,0%,1%,4%
CN(C)c1ncnc2nc[nH]c12 [SKF-31736],0%,0%,0%,20%,0%,10%,17%,0%,0%,0%,0%,5%,0%,0%,0%,0%,26%,3%,34%,0%
